This is a sample that favours compounds with a hit; in the whole collection about 20% have one here.
Pf growth 96h = Primary qHTS for delayed death inhibitors of the malarial parasite plastid, 96 hour incubation. P. falciparum luciferase reporter growth, 96 h. Potency, µM (titrated, usually from 28.7 µM), most hits filed as inhibitors. actives 6.9% (n = 320,000). AID 504834, 2011
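Two parasite generations (96 h, 37 C, 5% CO2) of compound exposure in infected erythrocytes (0.05% parasitemia, 2% hematocrit). Luciferase-reporter P. falciparum; decreased luminescence indicates inhibited growth, aimed at apicoplast-acting delayed death.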
HCMV antiviral = qHTS Assay for inhibitors of the human cytomegalovirus (HCMV) | actives 4.5% (n = 410,000) | AID 1259415, 2018 | HFF cells, HCMV-luciferase reporter, 72 h; hits give low values | activity change, negative = inhibition, % at 57.5 µM; in the data active means activity change below about -60%; inconclusive means no clear call, values can overlap the other calls; inactive means above about -39%
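Inhibition of viral replication was scored as loss of reporter luminescence in HFFs infected with HCMV-luciferase (MOI 1 PFU/cell) for 72 h; compounds tested at 2 doses, normalized to buffer and Salinomycin controls.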
Shiga toxin inh = A qHTS for Small Molecule Inhibitors of Shiga Toxin. Vero cells, Shiga toxin protein synthesis inhibition reporter. inhibition, % at 38.7 µM. actives 9.2% (n = 290,000). AID 2315, 2010; in the data active means inhibition mostly above about 28%, no sharp cut-off; inactive means mostly below about 43%
Pf growth 48h = Primary qHTS for delayed death inhibitors of the malarial parasite plastid, 48 hour incubation. actives 5.9% (n = 310,000). Potency, µM (highest dose often 28.7 µM), actives largely listed as inhibitors. P. falciparum luciferase growth in erythrocytes, 48 h
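Luminescence readout; reporter = integrated firefly luciferase in P. falciparum. RBC culture at 2% hematocrit, 0.1% parasitemia final, 37 C/5% CO2; decreased signal taken as growth inhibition.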
CHX counter = Cycloheximide Counterscreen for Small Molecule Inhibitors of Shiga Toxin; cell reporter, cycloheximide protein synthesis inhibition counterscreen; max response, %; actives 12% (n = 300,000); in the data active means max response mostly above about 13%, no sharp cut-off; inactive means mostly below about 14%; further: read at 38.3 µM for the half of the compounds with a filed dose
Large screens that a line does not name were inactive. Unless noted, the call rests on the fitted dose curve; in most records, active means well fitted inhibition curve with a large enough effect; inconclusive means small, poorly fitted or top-dose-only effect, or another doubt; inactive means no such curve, though single readings can be large or run the other way.

CSCCC(NS(=O)(=O)c1cccs1)C(=O)Nc1ccc(C)c(Cl)c1 (stereo not drawn)	none (no result: Pf growth 96h, Shiga toxin inh, Pf growth 48h, CHX counter)
O=C(NNc1ccccc1)Nc1ccccc1F	Shiga toxin inh 87.1, CHX counter 20.4
CC(C)c1ccc(C2/C(=C(\O)c3ccc4c(c3)OCCO4)C(=O)C(=O)N2CCN2CCOCC2)cc1 (stereo not drawn)	Pf growth 96h inconclusive
O=C(Cc1ccccc1)Nc1nc(-c2ccc(F)c(F)c2)cs1	Pf growth 48h inconclusive
COCCn1c(SCC(=O)c2ccc3c(c2)OCCO3)nnc1-c1ccoc1C	Shiga toxin inh 105, Pf growth 48h inconclusive, CHX counter 111 (no result: Pf growth 96h)
COCCCn1c(SCC(=O)Nc2ccc3c(c2)OCCO3)nnc1-c1ccoc1C	Shiga toxin inh 76, CHX counter 27
CCCCCCCC[n+]1cccc2c3ccccc3ccc21	HCMV antiviral -97, Pf growth 48h 1.2µM
CN(Cc1nc(-c2cccs2)no1)CC(O)c1ccccc1 (stereo not drawn)	Shiga toxin inh 56.2, CHX counter 44.0
CC12CCC(=O)N1C(C(=O)Nc1cc(C(F)(F)F)ccc1N1CCOCC1)CS2 (stereo not drawn)	Pf growth 96h inconclusive, Pf growth 48h inconclusive (no result: Shiga toxin inh, CHX counter)
N#Cc1cnc2sc3ccccc3n2c1=N	Shiga toxin inh 50.6, CHX counter 47.2 (no result: Pf growth 48h)
Cc1ccc(C(=O)c2ccccc2C(=O)OCC(=O)N2CC(C)CC(C)C2)cc1 (stereo not drawn)	Pf growth 96h 7.4µM, Pf growth 48h 7.4µM (no result: Shiga toxin inh, CHX counter)
CC(C)NC(=O)c1ccc2c(=O)n(CC3CCCO3)c(=S)[nH]c2c1 (stereo not drawn)	Pf growth 96h 9.3µM
S=C(NCc1ccco1)Nc1ccc(Oc2ccccc2)cc1	CHX counter 34.4
O=C(Nc1ccc(Nc2ccncc2)cc1)c1ccc(Nc2ccnc3ccc([N+](=O)[O-])cc23)cc1	Pf growth 96h 0.093µM, Pf growth 48h 0.093µM
C=C1SC(=Nc2ccccc2Cl)N(C(=O)c2sc3ccccc3c2Cl)C1(C)C	Pf growth 96h inconclusive, Shiga toxin inh 99, Pf growth 48h inconclusive, CHX counter 50
O=C1CSC2(C(=O)N(Cc3c(F)cccc3Cl)c3ccccc32)N1c1ccc(F)c(F)c1 (stereo not drawn)	none (no result: Pf growth 96h, Shiga toxin inh, Pf growth 48h, CHX counter)
Cc1cc(OCCN2CCOCC2)ccc1[N+](=O)[O-]	none
COc1ccc(/C=N/NC(=O)c2[nH]c(C)c(C(=O)N/N=C/c3ccc(OC)cc3)c2C)cc1	none
CCOc1ccc2nc(N3CCC(C(=O)N4CCN(C5CCCCC5)CC4)CC3)sc2c1	Shiga toxin inh 64, CHX counter 48
Cc1cccc(C(=O)Nc2cccc(NC(=O)c3ccccc3)c2)c1	Pf growth 96h inconclusive
Oc1cc2cc(CCN3CCN(c4nsc5ccccc45)CC3)c(Cl)cc2[nH]1	Pf growth 96h 10.7µM, Pf growth 48h 13.5µM (no result: HCMV antiviral, Shiga toxin inh, CHX counter)
CN1CCN(c2ccc(Nc3nccc4[nH]c(-c5cccnc5)cc34)cc2)CC1	none (no result: Pf growth 96h, Shiga toxin inh, Pf growth 48h, CHX counter)
CCSc1ccccc1C(=O)Nc1cccc(OC)c1	Pf growth 96h inconclusive, HCMV antiviral inconclusive, CHX counter 15
CC(=O)SC[C@@H](Cc1ccccc1)C(=O)NCC(=O)OCc1ccccc1	none (no result: HCMV antiviral, Shiga toxin inh, CHX counter)
O=C(NC1CCCCC1)c1ccc2c(c1)N(Cc1ccccc1F)C(=O)c1ccccc1S2	none (no result: Pf growth 96h, Shiga toxin inh, Pf growth 48h, CHX counter)
Cc1ccc2[nH]c3c(c2c1)CN(C(=O)CN1CCN(Cc2ccc4c(c2)OCO4)CC1)CC3	Pf growth 96h 9.3µM, Pf growth 48h inconclusive
O=C(Nc1ccc(S(=O)(=O)Nc2nccs2)cc1)c1ccc(F)cc1	none
COc1ccc(-c2c(C)oc3c(CN4CCOCC4)c(O)ccc3c2=O)cc1	Pf growth 96h inconclusive, Pf growth 48h inconclusive
CCOc1ccc(C2CC(=O)NC(NC(=O)c3cccc(Cl)c3)=N2)cc1 (stereo not drawn)	none (no result: Pf growth 96h, Shiga toxin inh, Pf growth 48h, CHX counter)
O=C(COC(=O)/C=C/c1cccs1)NC1CC1	HCMV antiviral -60
Cc1ccc(C)c(CSc2cn(CCNC(=O)c3cccs3)c3ccccc23)c1	HCMV antiviral -83 (no result: Pf growth 96h, Shiga toxin inh, Pf growth 48h, CHX counter)
CCOC(=O)C1CCCN(c2c(NCC3CCCO3)c(=O)c2=O)C1 (stereo not drawn)	none (no result: Pf growth 48h)
